Among the data in PubChem BioAssay (NCI) are growth inhibition values, retold here.

This assay is described as follows: NCI Yeast Anticancer Drug Screen. Data for the rad50EPP+ strain (AID 151).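 Also: 0% = growth of vehicle-treated control cultures.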 The note with it: S. cerevisiae rad50 mutant strain, active compounds read high. As for the experimental part:
Growth inhibition of yeast strains with defined genetic alterations is measured as a screen for potential anti-cancer activity. Selected strains with alterations in DNA damage repair or cell cycle control were exposed to compounds and growth inhibition was measured relative to vehicle treated controls. The strain used in this assay is rad50EPP+

Compounds without any hit were thinned out: in the full panel of roughly 79,000, 15% have a hit. Unmarked numbers belong to inactive results. Activity calls are given as the source filed them. Rule as the data show it: active = growth inhibition above about 70%; inactive = the rest.

Take `BrCC[N+]12CC[N+](CCBr)(CC1)C2`: the growth inhibition reads like this: (at 1.2 µM) 9%; (at 3.7 µM) 14%; (at 11.0 µM) 12%; (at 33.0 µM) 81% (active); (at 100.0 µM) 92% (active).
In the case of `C/C(=N\NC(N)=O)C(CN1CCOCC1)C(c1ccccc1)c1c(O)c2ccccc2oc1=O` (stereo not given), the growth inhibition runs as follows: (at 1.2 µM) -2%; (at 3.7 µM) 4%; (at 11.0 µM) 1%; (at 33.0 µM) -1%; (at 100.0 µM) -10%.
In the same order, the values of `COC(=O)C1=C(C(=O)OC)C2OC1c1cc3ccccc3cc12` are 34%, 57%, 79% (active), 93% (active) and 96% (active).
Turning to `CSc1ccccc1[As](C)C`, the growth inhibition runs as follows: (at 1.2 µM) 1%; (at 3.7 µM) 11%; (at 11.0 µM) 74% (active); (at 33.0 µM) 98% (active); (at 100.0 µM) 99% (active).
In the same order, the values of `CNCC(O)c1ccc(O)c(O)c1.[Pt].c1ccc([PH+](c2ccccc2)c2ccccc2)cc1.c1ccc([PH+](c2ccccc2)c2ccccc2)cc1` are 2%, -3%, -21%, 11% and 93% (active).
In the same order, the values of `CCCCN(CCCC)CC(C(C)=O)C(c1ccccc1)c1c(O)c2ccccc2oc1=O` (stereo not given) are -7%, -5%, -6%, -8% and -3%.
In the same order, the values of `CNC(=O)ON(C(C)=O)C(=O)NC` are -19%, -15%, -15%, -6% and 42%.
As to `C/C(CCl)=N/NC1=NC(c2ccccc2Cl)P(=O)(NCCCNP2(=O)SC(N/N=C(/C)CCl)=NC2c2ccccc2Cl)S1` (stereo not given), the growth inhibition was 0% (at 1.2 µM); 2% (at 3.7 µM); 10% (at 11.0 µM); 43% (at 33.0 µM); 33% (at 100.0 µM).
